Test results from the supplement of paper PMC11732987, “Enantioselective OTUD7B fragment discovery through chemoproteomics screening and high-throughput optimisation” (Communications Chemistry, 2025).

Assays:
Experiment in all cases: log2 ratio of Biotin-Ahx-Ub-VS probe labelling (fragment/DMSO); higher = less target engagement (more negative = stronger competition), active = hit call of the paper (q ≤ 0.05, log2 ratio ≤ -1)
Settings in all cases: compound concentration: 200 uM; treatment time: 3 h
USP42 = molecular target: T1, USP42 (UniProt Q9H9J4)
T1 sequence (whole entry): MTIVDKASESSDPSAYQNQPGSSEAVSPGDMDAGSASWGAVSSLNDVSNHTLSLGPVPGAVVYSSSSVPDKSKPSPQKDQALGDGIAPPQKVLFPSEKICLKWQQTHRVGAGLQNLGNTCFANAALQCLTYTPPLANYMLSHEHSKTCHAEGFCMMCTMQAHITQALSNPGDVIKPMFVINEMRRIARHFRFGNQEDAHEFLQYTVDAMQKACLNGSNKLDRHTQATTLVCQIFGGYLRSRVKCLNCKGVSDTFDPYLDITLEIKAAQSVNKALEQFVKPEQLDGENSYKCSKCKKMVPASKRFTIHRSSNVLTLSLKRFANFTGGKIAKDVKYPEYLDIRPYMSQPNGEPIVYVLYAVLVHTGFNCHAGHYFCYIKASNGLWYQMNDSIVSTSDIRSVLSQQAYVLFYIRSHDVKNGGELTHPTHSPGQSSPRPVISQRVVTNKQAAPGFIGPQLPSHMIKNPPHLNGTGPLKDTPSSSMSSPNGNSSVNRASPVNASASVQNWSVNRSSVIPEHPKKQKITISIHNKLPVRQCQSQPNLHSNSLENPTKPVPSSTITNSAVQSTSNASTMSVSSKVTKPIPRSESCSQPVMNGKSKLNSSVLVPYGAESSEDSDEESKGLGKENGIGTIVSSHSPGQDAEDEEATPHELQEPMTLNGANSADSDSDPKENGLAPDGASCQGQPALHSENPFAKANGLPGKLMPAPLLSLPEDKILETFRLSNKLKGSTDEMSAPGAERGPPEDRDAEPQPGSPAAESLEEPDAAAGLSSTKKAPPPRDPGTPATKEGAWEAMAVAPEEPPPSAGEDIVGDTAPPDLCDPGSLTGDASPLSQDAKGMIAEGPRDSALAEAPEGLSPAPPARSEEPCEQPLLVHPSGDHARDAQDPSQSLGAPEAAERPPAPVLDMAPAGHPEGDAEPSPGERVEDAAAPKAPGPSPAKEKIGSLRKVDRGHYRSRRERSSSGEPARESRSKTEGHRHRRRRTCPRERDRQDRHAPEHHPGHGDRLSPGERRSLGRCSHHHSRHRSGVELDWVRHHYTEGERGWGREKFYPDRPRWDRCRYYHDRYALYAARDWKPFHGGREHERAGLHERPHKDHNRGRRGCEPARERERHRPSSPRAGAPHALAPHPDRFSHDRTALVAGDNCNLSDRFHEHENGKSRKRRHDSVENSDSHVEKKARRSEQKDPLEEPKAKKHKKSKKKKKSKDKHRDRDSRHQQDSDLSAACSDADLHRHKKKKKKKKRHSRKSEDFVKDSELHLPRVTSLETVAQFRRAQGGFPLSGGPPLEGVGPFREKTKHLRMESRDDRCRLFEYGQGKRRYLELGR
How it was run: (§1)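 Using Biotin-Ahx-Ub-VS at 0.5 µM final for 1 h, DUBs were labelled in HEK293T lysate (495 µg per sample) that had first been treated in triplicate with fragment at 200 µM or vehicle for 3 h. NeutrAvidin enrichment, LysC and trypsin digestion and diaPASEF LC-MS/MS followed. Spectronaut label-free quantities were global-median-normalised. Values are average log2 fragment/vehicle ratios by unpaired t-test, using proteins with ≥2 unique peptides.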

USP46 = USP46 (UniProt P62068)
How it was run: as §1

USP47 = molecular target: T2, USP47 (UniProt Q96K76)
T2 sequence (whole entry): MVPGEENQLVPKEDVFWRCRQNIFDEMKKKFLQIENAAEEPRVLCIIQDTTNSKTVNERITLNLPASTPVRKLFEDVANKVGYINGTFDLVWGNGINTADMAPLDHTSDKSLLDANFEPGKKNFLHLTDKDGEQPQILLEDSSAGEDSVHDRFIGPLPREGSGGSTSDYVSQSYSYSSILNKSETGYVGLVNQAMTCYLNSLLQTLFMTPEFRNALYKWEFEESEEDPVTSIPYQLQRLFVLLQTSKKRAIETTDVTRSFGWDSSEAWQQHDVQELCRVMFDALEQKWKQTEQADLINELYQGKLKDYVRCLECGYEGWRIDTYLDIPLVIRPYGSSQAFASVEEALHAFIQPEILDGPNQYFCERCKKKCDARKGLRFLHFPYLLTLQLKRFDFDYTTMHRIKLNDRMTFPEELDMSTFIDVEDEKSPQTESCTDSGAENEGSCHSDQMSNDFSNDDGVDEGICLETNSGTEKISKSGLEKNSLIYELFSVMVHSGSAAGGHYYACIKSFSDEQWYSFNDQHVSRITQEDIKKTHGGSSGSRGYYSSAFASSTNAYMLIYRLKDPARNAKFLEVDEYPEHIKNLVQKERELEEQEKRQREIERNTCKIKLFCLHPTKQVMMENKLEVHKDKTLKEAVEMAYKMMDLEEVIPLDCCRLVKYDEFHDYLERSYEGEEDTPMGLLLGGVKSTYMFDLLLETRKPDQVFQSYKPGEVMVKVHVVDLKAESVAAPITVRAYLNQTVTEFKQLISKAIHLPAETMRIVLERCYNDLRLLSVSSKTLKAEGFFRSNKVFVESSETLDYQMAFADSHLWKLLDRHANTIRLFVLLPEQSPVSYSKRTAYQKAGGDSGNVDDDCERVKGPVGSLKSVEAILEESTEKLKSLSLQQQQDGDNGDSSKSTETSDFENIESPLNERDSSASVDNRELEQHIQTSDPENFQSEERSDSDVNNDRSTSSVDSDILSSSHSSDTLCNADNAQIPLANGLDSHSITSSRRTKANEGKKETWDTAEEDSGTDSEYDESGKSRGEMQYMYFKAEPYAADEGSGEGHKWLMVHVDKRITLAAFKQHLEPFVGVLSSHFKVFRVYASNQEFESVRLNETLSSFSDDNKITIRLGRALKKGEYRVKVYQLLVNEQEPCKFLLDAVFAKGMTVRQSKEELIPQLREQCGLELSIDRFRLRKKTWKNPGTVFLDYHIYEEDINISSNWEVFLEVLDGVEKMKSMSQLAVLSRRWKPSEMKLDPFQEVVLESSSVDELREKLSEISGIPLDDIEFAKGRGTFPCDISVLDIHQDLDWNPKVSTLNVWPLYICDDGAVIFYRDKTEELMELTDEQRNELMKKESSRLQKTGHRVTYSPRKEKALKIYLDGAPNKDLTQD
How it was run: as §1

USP48 = molecular target: T3, USP48 (UniProt Q86UV5)
T3 sequence (whole entry): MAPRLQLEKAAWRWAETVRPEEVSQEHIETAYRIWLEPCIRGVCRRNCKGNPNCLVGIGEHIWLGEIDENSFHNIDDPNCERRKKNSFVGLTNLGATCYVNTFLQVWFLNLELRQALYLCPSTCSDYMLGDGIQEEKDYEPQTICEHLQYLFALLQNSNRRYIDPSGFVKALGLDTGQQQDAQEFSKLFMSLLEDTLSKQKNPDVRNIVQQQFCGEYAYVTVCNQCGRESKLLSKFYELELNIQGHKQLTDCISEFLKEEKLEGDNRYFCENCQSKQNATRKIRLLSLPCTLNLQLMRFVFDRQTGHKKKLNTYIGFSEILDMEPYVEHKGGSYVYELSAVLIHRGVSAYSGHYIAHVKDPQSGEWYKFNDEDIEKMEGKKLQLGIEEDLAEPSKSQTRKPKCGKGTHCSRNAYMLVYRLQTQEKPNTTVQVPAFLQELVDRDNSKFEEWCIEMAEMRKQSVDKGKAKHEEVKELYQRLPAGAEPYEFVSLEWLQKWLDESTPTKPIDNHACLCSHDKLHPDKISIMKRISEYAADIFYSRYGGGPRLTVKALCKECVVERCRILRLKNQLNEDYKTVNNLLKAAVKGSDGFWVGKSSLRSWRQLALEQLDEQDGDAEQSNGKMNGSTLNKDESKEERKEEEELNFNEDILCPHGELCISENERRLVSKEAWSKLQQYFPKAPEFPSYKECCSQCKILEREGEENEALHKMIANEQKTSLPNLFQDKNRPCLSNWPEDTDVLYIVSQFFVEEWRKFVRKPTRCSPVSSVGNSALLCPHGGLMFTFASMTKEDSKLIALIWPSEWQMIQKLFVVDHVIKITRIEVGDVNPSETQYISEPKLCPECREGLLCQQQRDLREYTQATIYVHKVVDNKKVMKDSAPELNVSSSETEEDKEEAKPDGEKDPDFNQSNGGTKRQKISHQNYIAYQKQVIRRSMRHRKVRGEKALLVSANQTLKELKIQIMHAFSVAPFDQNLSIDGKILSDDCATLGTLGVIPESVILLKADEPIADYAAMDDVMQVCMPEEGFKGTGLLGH
How it was run: as §1

USP5 = molecular target: T4, USP5 (UniProt P45974)
T4 sequence (whole entry): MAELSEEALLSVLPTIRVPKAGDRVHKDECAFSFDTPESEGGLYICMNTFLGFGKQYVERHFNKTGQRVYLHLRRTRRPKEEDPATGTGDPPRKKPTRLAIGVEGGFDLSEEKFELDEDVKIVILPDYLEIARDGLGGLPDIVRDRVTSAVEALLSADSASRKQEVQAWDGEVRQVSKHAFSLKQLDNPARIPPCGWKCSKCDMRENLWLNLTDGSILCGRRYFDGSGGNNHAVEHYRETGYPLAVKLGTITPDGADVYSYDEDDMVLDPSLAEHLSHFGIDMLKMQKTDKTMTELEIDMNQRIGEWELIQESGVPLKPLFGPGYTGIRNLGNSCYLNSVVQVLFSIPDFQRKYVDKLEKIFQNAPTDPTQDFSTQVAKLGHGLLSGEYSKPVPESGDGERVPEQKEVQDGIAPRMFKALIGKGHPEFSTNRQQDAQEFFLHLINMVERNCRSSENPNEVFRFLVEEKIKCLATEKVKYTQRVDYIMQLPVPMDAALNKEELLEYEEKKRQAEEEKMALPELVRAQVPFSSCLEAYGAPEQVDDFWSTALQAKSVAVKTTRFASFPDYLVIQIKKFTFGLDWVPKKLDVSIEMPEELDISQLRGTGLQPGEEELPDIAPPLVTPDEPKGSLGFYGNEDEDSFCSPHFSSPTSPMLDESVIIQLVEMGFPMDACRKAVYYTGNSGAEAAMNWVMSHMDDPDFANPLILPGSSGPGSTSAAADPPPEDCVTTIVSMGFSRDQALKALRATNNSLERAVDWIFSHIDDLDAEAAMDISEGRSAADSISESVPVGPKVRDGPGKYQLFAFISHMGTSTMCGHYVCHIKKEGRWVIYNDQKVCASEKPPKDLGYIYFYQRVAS
How it was run: as §1

USP54 = USP54 (UniProt Q70EL1)
How it was run: as §1

USP7 = USP7 (UniProt Q93009)
How it was run: as §1

USP8 = molecular target: T5, USP8 (UniProt P40818)
T5 sequence (whole entry): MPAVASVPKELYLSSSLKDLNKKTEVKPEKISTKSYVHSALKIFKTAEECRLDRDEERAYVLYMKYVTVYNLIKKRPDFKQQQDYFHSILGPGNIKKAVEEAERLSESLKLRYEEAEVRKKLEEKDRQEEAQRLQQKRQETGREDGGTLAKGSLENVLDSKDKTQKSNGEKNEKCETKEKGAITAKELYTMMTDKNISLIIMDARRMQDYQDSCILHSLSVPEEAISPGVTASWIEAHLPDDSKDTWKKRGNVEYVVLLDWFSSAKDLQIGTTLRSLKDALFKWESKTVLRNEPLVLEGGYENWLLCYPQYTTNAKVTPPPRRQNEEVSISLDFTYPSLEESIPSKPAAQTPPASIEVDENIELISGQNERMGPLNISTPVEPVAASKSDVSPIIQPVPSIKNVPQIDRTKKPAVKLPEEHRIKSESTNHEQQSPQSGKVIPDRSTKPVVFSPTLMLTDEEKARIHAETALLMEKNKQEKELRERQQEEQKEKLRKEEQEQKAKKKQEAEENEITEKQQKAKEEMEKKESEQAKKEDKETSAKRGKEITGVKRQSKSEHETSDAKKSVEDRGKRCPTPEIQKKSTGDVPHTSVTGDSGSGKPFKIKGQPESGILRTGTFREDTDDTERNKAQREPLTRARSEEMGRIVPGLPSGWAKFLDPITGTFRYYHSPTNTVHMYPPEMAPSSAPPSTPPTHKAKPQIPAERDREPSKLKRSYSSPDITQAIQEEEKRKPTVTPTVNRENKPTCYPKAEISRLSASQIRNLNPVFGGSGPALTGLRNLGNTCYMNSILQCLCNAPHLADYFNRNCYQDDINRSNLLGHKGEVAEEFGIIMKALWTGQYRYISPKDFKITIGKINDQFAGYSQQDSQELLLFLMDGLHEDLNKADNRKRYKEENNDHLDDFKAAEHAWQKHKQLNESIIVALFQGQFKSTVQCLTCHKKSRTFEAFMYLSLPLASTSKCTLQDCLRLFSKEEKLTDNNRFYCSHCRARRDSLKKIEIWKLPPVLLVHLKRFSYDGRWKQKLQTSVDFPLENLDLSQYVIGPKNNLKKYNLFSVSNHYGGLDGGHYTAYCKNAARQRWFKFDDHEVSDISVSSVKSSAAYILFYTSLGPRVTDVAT
How it was run: as §1

Measured: log2 ratio of Biotin-Ahx-Ub-VS probe labelling

Sequence of USP54 (Q70EL1 whole entry): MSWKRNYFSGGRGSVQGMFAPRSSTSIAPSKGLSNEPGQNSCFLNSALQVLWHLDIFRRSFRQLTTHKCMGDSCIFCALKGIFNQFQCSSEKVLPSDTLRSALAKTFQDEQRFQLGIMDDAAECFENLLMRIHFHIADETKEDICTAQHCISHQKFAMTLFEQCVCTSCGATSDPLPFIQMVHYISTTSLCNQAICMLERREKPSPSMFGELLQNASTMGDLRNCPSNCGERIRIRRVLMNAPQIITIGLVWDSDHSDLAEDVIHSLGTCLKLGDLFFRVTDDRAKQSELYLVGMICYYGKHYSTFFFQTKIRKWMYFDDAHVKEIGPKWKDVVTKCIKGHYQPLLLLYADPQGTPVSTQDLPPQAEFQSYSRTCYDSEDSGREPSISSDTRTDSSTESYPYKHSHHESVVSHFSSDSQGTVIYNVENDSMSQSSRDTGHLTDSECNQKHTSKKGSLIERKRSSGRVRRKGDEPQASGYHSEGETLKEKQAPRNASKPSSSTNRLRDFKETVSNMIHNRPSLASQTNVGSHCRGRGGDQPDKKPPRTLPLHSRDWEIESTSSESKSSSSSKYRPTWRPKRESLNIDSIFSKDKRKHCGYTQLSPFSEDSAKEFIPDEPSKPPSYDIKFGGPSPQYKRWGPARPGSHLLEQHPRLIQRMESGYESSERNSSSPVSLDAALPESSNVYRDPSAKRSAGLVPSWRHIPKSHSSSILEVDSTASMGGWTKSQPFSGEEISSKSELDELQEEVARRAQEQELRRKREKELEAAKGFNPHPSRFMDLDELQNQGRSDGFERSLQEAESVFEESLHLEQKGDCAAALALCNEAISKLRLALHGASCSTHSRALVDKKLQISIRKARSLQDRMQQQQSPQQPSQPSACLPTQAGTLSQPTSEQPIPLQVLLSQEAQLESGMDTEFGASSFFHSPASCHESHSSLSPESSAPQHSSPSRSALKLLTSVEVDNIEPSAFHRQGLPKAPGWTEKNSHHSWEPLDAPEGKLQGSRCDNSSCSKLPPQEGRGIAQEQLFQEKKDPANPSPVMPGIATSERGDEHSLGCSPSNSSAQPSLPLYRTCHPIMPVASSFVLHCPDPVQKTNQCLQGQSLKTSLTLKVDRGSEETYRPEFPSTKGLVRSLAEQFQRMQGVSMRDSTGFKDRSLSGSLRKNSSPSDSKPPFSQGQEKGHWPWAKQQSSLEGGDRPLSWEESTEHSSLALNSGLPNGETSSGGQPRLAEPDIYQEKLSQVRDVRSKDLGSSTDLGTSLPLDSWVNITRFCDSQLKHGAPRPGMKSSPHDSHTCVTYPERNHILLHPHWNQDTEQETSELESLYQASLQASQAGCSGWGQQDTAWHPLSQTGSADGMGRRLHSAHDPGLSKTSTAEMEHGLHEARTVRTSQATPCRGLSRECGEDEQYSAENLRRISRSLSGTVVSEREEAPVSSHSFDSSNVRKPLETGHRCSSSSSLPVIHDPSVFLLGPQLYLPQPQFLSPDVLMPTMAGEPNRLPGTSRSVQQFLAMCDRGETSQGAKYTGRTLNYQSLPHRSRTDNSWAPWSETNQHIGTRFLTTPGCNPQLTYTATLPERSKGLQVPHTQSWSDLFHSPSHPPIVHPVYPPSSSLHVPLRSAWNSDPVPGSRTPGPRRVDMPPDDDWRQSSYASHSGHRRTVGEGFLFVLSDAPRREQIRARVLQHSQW
Sequence of USP7 (Q93009 whole entry, looked up): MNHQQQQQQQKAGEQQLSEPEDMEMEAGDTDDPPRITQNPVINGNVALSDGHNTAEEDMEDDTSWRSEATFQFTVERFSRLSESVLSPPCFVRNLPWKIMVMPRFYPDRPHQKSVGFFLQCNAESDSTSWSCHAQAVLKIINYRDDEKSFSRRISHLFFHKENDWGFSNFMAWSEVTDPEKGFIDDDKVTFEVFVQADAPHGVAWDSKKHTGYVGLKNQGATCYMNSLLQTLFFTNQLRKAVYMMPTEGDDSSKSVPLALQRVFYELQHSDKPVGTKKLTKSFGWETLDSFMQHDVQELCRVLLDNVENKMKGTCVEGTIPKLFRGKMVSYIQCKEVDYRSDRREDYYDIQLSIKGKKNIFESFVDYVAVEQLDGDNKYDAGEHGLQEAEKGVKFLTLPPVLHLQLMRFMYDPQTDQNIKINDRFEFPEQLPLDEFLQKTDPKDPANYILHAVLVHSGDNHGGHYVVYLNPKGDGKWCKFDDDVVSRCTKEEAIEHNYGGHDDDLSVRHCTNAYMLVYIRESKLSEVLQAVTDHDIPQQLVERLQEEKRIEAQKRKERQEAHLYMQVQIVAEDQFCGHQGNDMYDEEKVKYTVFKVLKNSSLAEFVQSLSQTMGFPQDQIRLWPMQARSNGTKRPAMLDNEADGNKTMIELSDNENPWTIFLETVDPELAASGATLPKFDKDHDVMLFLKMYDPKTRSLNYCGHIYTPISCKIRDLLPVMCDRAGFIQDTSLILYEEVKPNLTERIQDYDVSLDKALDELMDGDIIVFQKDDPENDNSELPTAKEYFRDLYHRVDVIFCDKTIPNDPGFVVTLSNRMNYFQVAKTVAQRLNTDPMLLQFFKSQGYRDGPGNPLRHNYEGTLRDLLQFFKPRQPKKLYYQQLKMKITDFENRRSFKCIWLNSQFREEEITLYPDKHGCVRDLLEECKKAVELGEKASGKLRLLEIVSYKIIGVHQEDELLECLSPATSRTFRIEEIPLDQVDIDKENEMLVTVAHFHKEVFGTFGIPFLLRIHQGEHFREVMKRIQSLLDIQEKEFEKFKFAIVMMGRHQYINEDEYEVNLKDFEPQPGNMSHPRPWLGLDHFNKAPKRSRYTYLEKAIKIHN
Sequence of USP46 (P62068 whole entry): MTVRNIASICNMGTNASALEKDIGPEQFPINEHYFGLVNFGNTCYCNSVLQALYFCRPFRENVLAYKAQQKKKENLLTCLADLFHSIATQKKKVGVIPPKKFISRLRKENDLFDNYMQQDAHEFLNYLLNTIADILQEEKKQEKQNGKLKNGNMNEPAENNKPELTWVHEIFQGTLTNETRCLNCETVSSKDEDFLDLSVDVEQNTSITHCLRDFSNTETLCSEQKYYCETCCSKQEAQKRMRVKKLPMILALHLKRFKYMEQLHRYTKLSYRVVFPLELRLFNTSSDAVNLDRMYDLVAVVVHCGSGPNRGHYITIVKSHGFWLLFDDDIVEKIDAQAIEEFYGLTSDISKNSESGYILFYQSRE

Cl.O=C(CCl)NCCN1CCc2ccccc21
inactive: USP42 -0.219 | USP46 -0.521 | USP47 0.103 | USP48 -0.343 | USP5 -0.362 | USP54 0.277 | USP7 -0.711 | USP8 -0.959
